PAFAH1B2 FP inh: PAFAH1B2 (human) inhibition; AID 492953; 1.2% of 340,000 active; recombinant PAFAH1B2, FP-rhodamine activity probe, fluorescence polarization; inhibition, % at 3.39 µM;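 active = inhibition above the mean of all tested compounds plus 3 SD, cut at about 24% in these data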;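 also: 0% = enzyme with DMSO and 100% = wells lacking PAFAH1B2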
TCR CD3 inh: blocks the human TCR-CD3 interaction | TAMRA-labeled TCR probe fluorescence, biochemical | inhibition, % at 9.4 µM | 0.37% of 360,000 active; in the data active = inhibition above about 19%;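 also: recombinant mutant TCR 2C K166C tagged with TAMRA read by polarization; 0% = receptor in buffer alone and 100% = receptor with positive control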
PAFAH1B3 FP inh: blocks human PAF acetylhydrolase 1B catalytic subunit 3; inhibition, % at 3.39 µM; 0.28% of 340,000 active; recombinant PAFAH1B3, FP-rhodamine probe, fluorescence polarization; AID 492972; Q15102;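 active = inhibition above the screen-wide average of all tested compounds plus 3 SD, cut at about 25% in these data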;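 also: 0% = enzyme with DMSO only and 100% = wells lacking PAFAH1B3 protein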
PAFAH2 FP inh: inhibitors of human PAFAH2; Q99487; recombinant PAFAH2, FP-rhodamine activity probe, fluorescence polarization; inhibition, % at 3.39 µM; 0.99% of 340,000 active; AID 492956;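 active = inhibition above the mean over all tested compounds plus 3 SD, cut at about 30% in these data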;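 also: inhibitors block probe labeling of enzyme so polarization drops; 0% = enzyme with DMSO and 100% = wells lacking PAFAH2 protein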
pPAFAH FP inh: inhibitors of human plasma PAF acetylhydrolase (pPAFAH); recombinant pPAFAH, FP-rhodamine probe fluorescence polarization; inhibition, % at 3.39 µM; 1.5% of 330,000 active;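 active = inhibition above the mean inhibition across the screen plus 3 SD, cut at about 25% in these data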;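 also: inhibitors block binding of the rhodamine activity-based probe so polarization drops; 0% = enzyme with DMSO and 100% = wells lacking pPAFAH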
Target sequence (Q13093 whole entry, looked up): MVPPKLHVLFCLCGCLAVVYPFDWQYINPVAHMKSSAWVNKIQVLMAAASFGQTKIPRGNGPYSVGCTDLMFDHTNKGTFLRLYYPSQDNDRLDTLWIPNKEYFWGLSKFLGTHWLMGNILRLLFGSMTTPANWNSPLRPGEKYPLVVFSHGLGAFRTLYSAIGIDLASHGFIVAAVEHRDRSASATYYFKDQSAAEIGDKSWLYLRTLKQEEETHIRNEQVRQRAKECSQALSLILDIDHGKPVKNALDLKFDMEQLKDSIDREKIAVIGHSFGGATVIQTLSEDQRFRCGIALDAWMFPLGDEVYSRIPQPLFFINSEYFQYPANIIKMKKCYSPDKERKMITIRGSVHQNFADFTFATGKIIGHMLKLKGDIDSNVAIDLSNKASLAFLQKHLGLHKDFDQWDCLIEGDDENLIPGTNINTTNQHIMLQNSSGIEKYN
PAFAH1B3 conf FP: confirmation of human PAFAH1B3 inhibitors. inhibition, % at 3.39 µM. AID 493032. recombinant PAFAH1B3, FP-Rh activity-based probe, fluorescence polarization. shares compounds with PAFAH1B3 FP inh. 30% of 390 active;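 active = average inhibition over triplicate runs above the hit cutoff set in the earlier primary screen, cut at about 25% in these data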;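 also: 0% = enzyme with DMSO and 100% = wells lacking PAFAH1B3 protein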
* = called active by the depositor; / = no result shown; + = active, no number; ! = repeats disagree. The list is not random: actives were taken first. Their share in the collection is about 2.7%.

SMILES	PAFAH1B2 FP inh	TCR CD3 inh	PAFAH1B3 FP inh	PAFAH2 FP inh	pPAFAH FP inh	PAFAH1B3 conf FP
O=C1Nc2c(Cl)cc(Cl)cc2C1=O	16	-3	43*	13	/	23
CCc1nnc(N/N=C/c2cc(Br)c(O)cc2O)n1N	9	0	26*	6	7	19
COc1cc(OC)c(C(=O)Nc2ccc(S(=O)(=O)N3CCCCC3)cc2)cc1OC	6	1	30*	5	7	25
CC1(C)C(=O)OC(c2cccn2-c2ccc([N+](=O)[O-])cc2)C2(CCCCC2)C1=O (stereo unspecified)	1	-5	48*	-2	1	5
C=CCOc1ccc(Br)cc1/C=C1/SC(=Nc2ccc(C(=O)O)cc2)NC1=O	10	1	31*	0	/	21
Cn1nnnc1SCCNS(=O)(=O)c1ccccc1	1	-1	-3	-3	8	/
O=C(NC1CC1)c1ccc2nc([C@@H]3O[C@H](CO)[C@H](O)[C@H](O)[C@H]3O)[nH]c2c1	/	-3	/	/	/	/
Cc1cc(C)c(NC(=O)CN(C)C(=O)c2ccc(OCc3ccccc3)cc2)c(C)c1	7	-13	-2	6	0	/
COc1cc(NC(=O)c2cc(-c3ccccc3)nc3c2cnn3C(C)C)cc(OC)c1OC	20	/	26*	-35	4	21
O=c1[nH]c(Nc2ccccc2)cc2cc(Br)ccc12	16	-2	61*	18	16	14
Cc1ccccc1N1CCN(CCN2C(=O)CC(=C3c4ccccc4-c4ccccc43)C2=O)CC1	-1	-2	5	-8	18	/
Cc1cccc(CNC(=O)c2sc(=O)n(Cc3c(C)cccc3C)c2C)c1	/	9	/	/	/	/
Cn1c2c(c3ccccc31)CCSC2=O	3	4	26*	-6	-1	24
O=C(Cc1cccc(NC(=O)C2CCCN(C(=O)CCc3ccccc3)C2)c1)Nc1ccc(C(=O)N2CCCCC2)cc1 (stereo unspecified)	-1	-2	-1	-4	/	/
Cc1nnc(N2C(=O)c3cccc4c([N+](=O)[O-])ccc(c34)C2=O)s1	3	-7	29*	-5	1	23
O=C1/C(=C\c2ccc(O)cc2)SC(=S)N1c1cccnc1	-1	-25	-2	-7	-9	/
CCC(C)Nc1nc(N)c([N+](=O)[O-])c(Nc2ccccc2OC)n1 (stereo unspecified)	6	-4	7	5	7	/
O=C(N/N=C/c1cc(Br)ccc1OC(=O)c1ccc(Br)cc1)c1ccncc1	15	1	26*	-19	8	13
ON=C1c2ccccc2-c2ccc(O)cc21	3	-11	37*	7	/	28*
O=C(CSc1ccc([N+](=O)[O-])cc1)c1ccccc1	1	6	0	2	/	/
Cc1cc(C)c(S(=O)(=O)Nc2cc(SCC(=O)O)c(O)c3ccccc23)cc1C	/	/	/	/	16	/
O=C(CSc1nccc(=O)[nH]1)N1CCc2ccccc2C1	4	11	28*	2	7	5
O=c1c(=Nc2ccccc2O)c(=O)c2ccccc12	10	4	50*	7	1	12
CSc1ccc(/C=N/Nc2cccc(C(=O)O)c2)cc1	22	/	33*	20	/	26*
C[C@]12Cc3ccccc3C1CC1=N[C@@H](c3ccc(C(F)(F)F)cc3)O[C@@]13C[C@@H]2C(=O)N3C1CCN(Cc2ccccc2)CC1 (stereo partly specified)	/	-2	/	/	/	/
SMILES	PAFAH1B2 FP inh	TCR CD3 inh	PAFAH1B3 FP inh	PAFAH2 FP inh	pPAFAH FP inh	PAFAH1B3 conf FP
O=[N+]([O-])c1ccc(NS(=O)(=O)c2ccc(Cl)c(Cl)c2)cc1	/	2	/	/	/	/
Cc1ccc(NC2=CC(=O)C(=O)c3ccccc32)cc1	8	3	25*	4	9	21
S=C(Nc1ccc2nsnc2c1)N1CCCCCC1	9	5	32*	15	2	10
CC(=O)Nc1ccc(NC(=O)COC(=O)c2cc(S(=O)(=O)N3CCCC3)ccc2O)cc1	3	0	5	9	-3	/
Nc1c(O)cccc1C(=O)O	4	-1	30*	3	12	10
Cc1ccccc1-c1cc2c(nn1)-c1ccccc1C2=O	8	-3	34*	15	1	7
COc1cc(SC)ccc1C(=O)OCC(=O)NC(=O)NC(C)C	3	-3	9	18	4	/
O=C1NC(=O)c2cc(Br)cc3cccc1c23	6	0	46*	-1	3	53*
Nc1nonc1N/N=C/c1c(O)ccc2ccccc12	15	16	31*	18	23	17
COc1cc(OC)c(NC2=CC(=O)C(=O)c3ccccc32)cc1Cl	10	-6	42*	12	12	33*
CSc1ccc(-c2cc3c(c4c2ccn4C)C2CCC3O2)cc1 (stereo unspecified)	/	-3	/	/	/	/
O=c1oc(-c2ccc(O)c(O)c2)cc2cc(O)cc(O)c12	3	18	28*	8	10	28*
CCOC(=O)CC1=C(C(=O)OCC)C(c2ccc(C)o2)C(C#N)=C(N)O1 (stereo unspecified)	-1	-4	4	0	-2	/
Cc1ccc(S(=O)(=O)Nc2nc3ccccc3s2)cc1	3	4	9	7	6	/
COc1cc(/C=C/C(=O)OCC(=O)Nc2cc(S(=O)(=O)N3CCOCC3)ccc2Cl)cc(OC)c1OC	2	4	2	18	0	/
C[C@@H]1C=C(C(=O)NCc2nc3ccccc3[nH]2)O[C@H](OCCCCO)C1	-6	-3	+	-3	-2	8
O=C(CSCCN1C(=O)c2ccccc2C1=O)Nc1ccc2ccccc2c1	6	3	-3	0	5	/
COc1ccc(C(=O)N/N=C(\C)c2ccc3c(c2)C2C=CCC2C(c2ccccc2)N3)cc1 (stereo unspecified)	-3	/	1	8	10	/
CCS(=O)(=O)c1ccc(O)c(NC(=O)CCCC(=O)O)c1	-1	-1	-5	4	3	/
O=C(O)c1cccc(NC2=C(n3nnc4ccccc43)C(=O)c3ccccc3C2=O)c1	5	2	29*	3	-1	17
CCOc1ccc(CCN2C(=S)N([C@@H](CC(C)C)CN3CCCC3CN3C(=S)NC[C@@H]3Cc3ccc(O)cc3)C[C@@H]2CC(C)C)cc1 (stereo partly specified)	-4	0	1	-11	/	/
CCOc1ccc(-c2csc(/C(C#N)=C\c3ccc(O)c([N+](=O)[O-])c3)n2)cc1	14	-5	35*	19	21	22
O=C(NC1(O)C(=O)c2ccccc2C1=O)c1ccccc1	9	4	36*	16	2	37*
C=CCN(CC=C)C(=S)Nc1ccc2nsnc2c1	17	-6	59*	17	1	4
CN(C)/C=C1/Sc2ccccc2C1=O	6	-9	-8	-12	1	/
O=C(O)c1ccc(NC2=C(N3CCOCC3)C(=O)c3ccccc3C2=O)cc1	8	6	27*	11	-7	13
